From PubChem BioAssay (NCATS) come the findings set out here.

Values without a mark were called inactive. Records with an inconclusive call do not appear. Activity calls are given as the source filed them. Unless noted, the call rests on the fitted dose curve; in most records, active means well fitted curve in the direction sought with a large enough effect; inconclusive means small, poorly fitted or top-dose-only effect, or another doubt; inactive means no such curve, though single readings can be large; an effect the other way counts as inactive or inconclusive.

Experiment [1] in a line: Cellular Toxicity (caspase-3) Jurkat (AID 655).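 Further: cells exposed to compound for 16 h at 37 °C before reading.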 Conditions: Jurkat caspase-3 activation, luminescence, DMSO = 0%, tamoxifen = 100%; at 92.2 µM (top of the series). A digest of the protocol: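 Luminescent Caspase-Glo 3/7 read-out (20 min, room temperature) after 16 h compound treatment at 37 C of 5000 Jurkat cells per well. AC50 derived by Hill-equation fitting, scaled between DMSO basal and 100 uM tamoxifen stimulation.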

Experiment [2] in a line: Cellular Toxicity (caspase-3) HUV-EC-C (AID 656). The method, boiled down: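 Luminescent Caspase-Glo 3/7 readout after 16 h, 37 °C compound exposure of HUV-EC-C endothelial cells, 1000 per well, complete medium. AC50 derived by Hill fitting, with DMSO as baseline and 100 uM tamoxifen as full activation.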
Experiment [3] is described as follows: Cellular Toxicity (caspase-3) SHSY5Y (AID 657). The method, boiled down:
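Luminescent Caspase-Glo 3/7 read-out, 1 hr room temperature, follows 16 hours of compound treatment of SH-SY5Y cells at 37 °C. Normalization: DMSO basal, 10 uM staurosporine as 100%; AC50 values from Hill-equation concentration-response fits.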

A short description of experiment [4]: Cellular Toxicity (caspase-3) BJ (AID 658).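 Further: 0% = DMSO basal and 100% = 10 µM staurosporine.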 The method, boiled down: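 BJ human foreskin fibroblasts, 1000 cells/well, treated 16 hours at 37 °C in complete medium; caspase 3/7 activity by Caspase-Glo luminescence after 1 hr at room temperature. Normalized to DMSO and 10 uM staurosporine; AC50 from Hill fits.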
The nature of experiment [5]: Cellular Toxicity (caspase-3) MRC-5 (AID 659).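 Further: 0% = DMSO basal and 100% = 10 µM staurosporine.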 The method, boiled down:
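MRC-5 human normal lung fibroblasts, 1500 cells/well, treated 16 h at 37 °C in complete medium. Caspase 3/7 measured by Caspase-Glo luminescence after 1 h at room temperature. Normalized to DMSO and 10 uM staurosporine; AC50 from Hill fit.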

Experiment [6] in a line: Cellular Toxicity (caspase-3) Mesangial (AID 660).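 Further: combined caspase 3 and 7 activity read by Caspase-Glo luminescence.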 The method, boiled down: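 Mesangial cells, 1000/well, 5 h settle at 37 °C; compound 16 h, 37 °C; Caspase-Glo 3/7 reagent 20 min RT; luminescence. Norm.: DMSO = 0%, tamoxifen 100 uM = 100%. AC50, Hill fit.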
Experiment [7] can be described thus: Cellular Toxicity (caspase-3) SK-N-SH (AID 661).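 Further: 0% = DMSO basal and 100% = 10 µM staurosporine.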 A digest of the protocol: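 Human neuroblastoma SK-N-SH, 1500 cells/well, 5 hr pre-incubation, then compound 16 hr, 37 °C. Caspase-Glo 3/7 reagent, 1 hr RT, luminescence. Norm. to DMSO/10 uM staurosporine; Hill-fit AC50.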
Experiment [8] in a line: Cellular Toxicity (caspase-3) H-4-II-E (AID 663).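 Further: cells exposed to compound for 16 hr before readout.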 A digest of the protocol:
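Rat hepatoma H-4-II-E cells (1500/well) plated 5 hr, then exposed to compound titrations for 16 hr at 37 °C. Caspase-Glo 3/7 luminescence read after 20 min at RT; data normalized to DMSO and 100 uM tamoxifen, AC50 from Hill fits.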

Experiment [9] can be described thus: Cellular Toxicity (caspase-3) N2a (AID 665).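 Further: compound exposure lasted 16 h at 37 °C before readout.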 A digest of the protocol:
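N2a cells, 1500/well, 5 h settle at 37 °C; cpd 16 h, 37 °C; Caspase-Glo 3/7, 1 h RT; luminescence. Norm: DMSO = 0, 10 uM staurosporine = 100%. AC50, Hill fit.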

Experiment [10] is described as follows: Cellular Toxicity (caspase-3) NIH 3T3 (AID 666).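 Further: caspase signal read after 16 h compound exposure.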 The method, boiled down: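 Luminescence from aminoluciferin released by caspase-3/7 cleavage of a peptide substrate served as read-out. Mouse fibroblast NIH 3T3 cells were exposed to compounds over a concentration range for 16 hours, and AC50 values came from standard Hill modelling.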
Experiment [11] can be described thus: Cellular Toxicity (caspase-3) Renal Proximal Tubule (AID 667).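 Further: cells exposed to compound for 16 hours at 37 °C before detection; 0% = DMSO basal and 100% = 10 µM staurosporine.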 The method, boiled down: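 Caspase 3/7 activation measured by luminescent aminoluciferin release in primary rat proximal tubule cells after 16 hr compound exposure at 37 °C. AC50 from Hill-fitted concentration-response, scaled between DMSO and 10 uM staurosporine.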
In experiment [12] the target is Guanine nucleotide-binding protein G(i) subunit alpha-1 (Homo sapiens) (UniProt P63096). Kind of experiment: qHTS Assay for Inhibitors of RGS12 GoLoco Motif Activity (Green Fluorophore) (AID 879).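 Further: 0% = labeled peptide with Gαi1 and full inhibition = labeled peptide alone without protein; negative values mean loss of peptide binding seen as reduced polarization.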 A digest of the protocol:
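Fluorescence polarization assay: 50 nM Gαi1 with 10 nM FITC-labeled RGS12 GoLoco peptide in 10 mM Tris pH 7.5, 150 mM NaCl, 0.1 mM GDP, 0.05% NP40, 10 min at room temperature with compound.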
In general terms: qHTS replaces the single test concentration by a dilution series.

The target in experiment [13] is Cytochrome P450 2C9 (Homo sapiens) (UniProt P11712). As to the kind of experiment: qHTS Assay for Inhibitors and Substrates of Cytochrome P450 2C9 (AID 883). Further: on the % scale 0 is the no-effect control and ±100 the full control effect; nearly all actives have a fitted effect of over 60% in size. The method, boiled down:
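Signal: luciferase luminescence reporting luciferin produced by CYP2C9. Conditions: 10nM enzyme, Luciferin-H 100uM at KM, 25mM KPO4, 37C, 60 min NADPH-driven reaction. Reference: 57uM sulphaphenazole as 100% inhibition.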

For experiment [14], the target named is Cytochrome P450 3A4 (Homo sapiens) (UniProt P08684). Kind of experiment: qHTS Assay for Inhibitors and Substrates of Cytochrome P450 3A4 (AID 884). Further: on the % scale 0 is the no-effect control and ±100 the full control effect; nearly all actives have a fitted effect of over 50% in size. A digest of the protocol:
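20 nM human CYP3A4 with 25 uM Luciferin-PPXE (at KM) in 200 mM KPO4, preincubated 10 min with compound; NADPH regeneration started a 60 min RT reaction. Luciferin detected by luminescence, normalized to 57 uM ketoconazole as full inhibition.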

Experiment [15] addresses Cytochrome P450 2D6 (Homo sapiens) (UniProt P10635). Kind of experiment: qHTS Assay for Inhibitors and Substrates of Cytochrome P450 2D6 (AID 891).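 Further: luciferin methyl ether substrate demethylated by CYP2D6 with NADPH regeneration; on the % scale 0 is the no-effect control and ±100 the full control effect; nearly all actives have a fitted effect of over 60% in size.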 The method, boiled down: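 Human CYP2D6 (5 nM) with 30 uM Luciferin-ME EGE (at Km) in 100 mM KPO4, compound preincubated 10 min, then NADPH regeneration system for 60 min at room temperature. Luciferin read by luminescence; normalized to 1.43 uM quinidine.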

The target in experiment [16] is Cytochrome P450 2C19 (Homo sapiens) (UniProt P33261). Kind of experiment: qHTS Assay for Inhibitors and Substrates of Cytochrome P450 2C19 (AID 899). Further: on the % scale 0 is the no-effect control and ±100 the full control effect; nearly all actives have a fitted effect of over 60% in size. A digest of the protocol:
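Signal comes from luciferase acting on luciferin released by CYP2C19-mediated hydroxylation of Luciferin-H EGE, 10uM (KM). Assay mix: 5nM enzyme, 50mM KPO4; 60 min at 37C with NADPH regeneration. Data normalized against 57uM ketoconazole.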

Experiment [17] is described as follows: Confirmation and Secondary Assay for Modulators of Hemoglobin Beta Chain Splicing at IVS2 654 locus (AID 910).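 Further: HeLa cells stably carrying EGFP split by mutant beta-globin IVS2-654 intron; % of control where 0% means no effect.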 A digest of the protocol:
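HeLa cells stably expressing EGFP interrupted by β-globin IVS2-654 intron, seeded overnight in Opti-MEM/2% FCS, then treated 2 days at 37 °C. Restored splicing read as total peak GFP intensity per well by laser scanning cytometry (488 nm excitation, 500–520 nm emission); 500 nM antisense PNA as control.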

Experiment [18] is described as follows: qHTS Assay for Identification of Small Molecule Antagonists for NFkB Signaling Pathway (AID 895; active means well fitted inhibition curve with a large enough effect in the signal ratio, with a control signal flat, not every such curve was filed as active; the % refers to the signal ratio; further: potency means the concentration at half of the fitted maximal effect). A digest of the protocol: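 ME-180 NFkB-bla cells (beta-lactamase under NFkB response element), plated overnight, treated with compound then 10 pM TNF alpha (about EC50) for 5 hrs at 37 C. LiveBLAzer FRET read at 460/530 nm emission, 405 nm excitation.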

Chain of Guanine nucleotide-binding protein G(i) subunit alpha-1 (Homo sapiens) (P63096 whole entry, looked up): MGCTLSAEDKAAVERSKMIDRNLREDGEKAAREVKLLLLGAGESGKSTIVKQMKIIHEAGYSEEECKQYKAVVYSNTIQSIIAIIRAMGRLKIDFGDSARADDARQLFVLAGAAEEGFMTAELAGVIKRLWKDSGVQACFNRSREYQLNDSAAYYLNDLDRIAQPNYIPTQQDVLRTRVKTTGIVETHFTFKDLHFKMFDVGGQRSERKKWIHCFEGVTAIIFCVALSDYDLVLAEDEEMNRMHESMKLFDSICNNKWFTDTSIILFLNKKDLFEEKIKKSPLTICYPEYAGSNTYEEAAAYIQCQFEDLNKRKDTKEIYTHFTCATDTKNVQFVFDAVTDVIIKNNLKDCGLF
Chain of Cytochrome P450 3A4 (Homo sapiens) (P08684 whole entry, looked up): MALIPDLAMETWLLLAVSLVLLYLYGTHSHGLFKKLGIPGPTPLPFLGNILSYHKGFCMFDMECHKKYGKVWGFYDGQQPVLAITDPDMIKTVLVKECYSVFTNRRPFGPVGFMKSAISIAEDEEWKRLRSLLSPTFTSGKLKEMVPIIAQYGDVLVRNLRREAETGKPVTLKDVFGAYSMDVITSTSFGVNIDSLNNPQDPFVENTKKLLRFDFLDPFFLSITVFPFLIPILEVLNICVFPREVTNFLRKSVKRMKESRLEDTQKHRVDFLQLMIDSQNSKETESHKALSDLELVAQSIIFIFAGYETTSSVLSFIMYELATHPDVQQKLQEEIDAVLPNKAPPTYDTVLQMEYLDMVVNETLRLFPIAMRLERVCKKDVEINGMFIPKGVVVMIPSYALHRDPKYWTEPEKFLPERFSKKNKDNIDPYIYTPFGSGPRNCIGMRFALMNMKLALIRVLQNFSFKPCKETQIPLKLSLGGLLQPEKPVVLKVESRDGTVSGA
Chain of Cytochrome P450 2D6 (Homo sapiens) (P10635 whole entry, looked up): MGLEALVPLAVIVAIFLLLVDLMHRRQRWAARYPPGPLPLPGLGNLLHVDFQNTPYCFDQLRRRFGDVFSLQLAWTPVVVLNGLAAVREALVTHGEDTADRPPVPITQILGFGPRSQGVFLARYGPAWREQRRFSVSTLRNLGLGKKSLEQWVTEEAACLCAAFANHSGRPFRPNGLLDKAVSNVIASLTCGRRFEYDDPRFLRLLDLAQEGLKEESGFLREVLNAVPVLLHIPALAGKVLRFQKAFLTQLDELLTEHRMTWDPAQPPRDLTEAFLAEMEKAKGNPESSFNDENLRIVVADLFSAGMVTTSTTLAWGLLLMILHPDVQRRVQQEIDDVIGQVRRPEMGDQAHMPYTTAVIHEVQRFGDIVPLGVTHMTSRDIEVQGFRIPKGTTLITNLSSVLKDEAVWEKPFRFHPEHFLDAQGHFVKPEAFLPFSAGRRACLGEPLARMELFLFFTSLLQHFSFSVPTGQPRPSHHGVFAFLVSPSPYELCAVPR
Chain of Cytochrome P450 2C19 (Homo sapiens) (P33261 whole entry, looked up): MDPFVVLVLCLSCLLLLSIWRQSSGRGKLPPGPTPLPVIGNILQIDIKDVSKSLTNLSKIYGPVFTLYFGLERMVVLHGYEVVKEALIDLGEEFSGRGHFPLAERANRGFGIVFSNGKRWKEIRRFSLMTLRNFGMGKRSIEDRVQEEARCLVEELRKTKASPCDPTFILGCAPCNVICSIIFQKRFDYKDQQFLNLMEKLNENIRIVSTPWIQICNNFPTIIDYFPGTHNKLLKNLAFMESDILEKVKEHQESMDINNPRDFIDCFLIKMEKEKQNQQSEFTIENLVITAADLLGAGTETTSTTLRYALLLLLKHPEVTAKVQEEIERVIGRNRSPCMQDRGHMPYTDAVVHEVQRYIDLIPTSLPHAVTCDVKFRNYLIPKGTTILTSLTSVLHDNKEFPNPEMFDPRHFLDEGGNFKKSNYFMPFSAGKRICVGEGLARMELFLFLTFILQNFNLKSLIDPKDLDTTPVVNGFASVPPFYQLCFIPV
Chain of Cytochrome P450 2C9 (Homo sapiens) (P11712 whole entry, looked up): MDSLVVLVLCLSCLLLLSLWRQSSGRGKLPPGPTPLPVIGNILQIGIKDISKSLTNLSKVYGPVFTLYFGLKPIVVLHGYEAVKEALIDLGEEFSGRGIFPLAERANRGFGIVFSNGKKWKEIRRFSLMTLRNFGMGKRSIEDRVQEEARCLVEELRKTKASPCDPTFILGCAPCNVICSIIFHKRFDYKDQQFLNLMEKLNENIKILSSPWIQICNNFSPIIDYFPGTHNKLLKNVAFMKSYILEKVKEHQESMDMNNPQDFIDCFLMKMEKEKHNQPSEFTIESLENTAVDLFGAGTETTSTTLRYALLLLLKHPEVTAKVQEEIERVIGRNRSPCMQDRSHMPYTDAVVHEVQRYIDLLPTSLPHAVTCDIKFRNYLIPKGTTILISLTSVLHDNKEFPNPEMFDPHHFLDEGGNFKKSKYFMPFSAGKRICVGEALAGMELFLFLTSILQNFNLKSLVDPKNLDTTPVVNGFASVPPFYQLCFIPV

Consider `O=P1(N(CCCl)CCCl)NCCCO1` (stereo unspecified), for which the caspase-3 activation in [1] is -0.663%. For the same compound, the Potency result in [2], in experiment [14], in experiment [15] and in [16] was “inactive” throughout. Moreover, the compound was called inactive in [3], in [4], in [5], in experiment [6], in experiment [7] and in experiment [8]. Further, the call in experiment [9], in experiment [10], in experiment [11], in experiment [12], in experiment [13] and in experiment [17] was inactive.

`CCCC(C)(COC(N)=O)COC(N)=O`: the caspase-3 activation in experiment [1] was 0.151%. For the same compound, the Potency result in experiment [2] and in experiment [14] was “inactive” in each case. For the same compound, the outcome in [3], in experiment [4], in experiment [5], in experiment [6], in [7] and in experiment [8] was inactive. For the same compound, the outcome in experiment [9], in experiment [10] and in [11] was inactive.

As for `CC(C)c1cccc(C(C)C)c1O`, the caspase-3 activation in experiment [1] is 0.709%. In addition, the Potency entry in experiment [2] and in experiment [18] was “inactive” each time. Moreover, the compound was called inactive in experiment [3], in experiment [4], in experiment [5], in [6], in [7] and in experiment [8]. In addition, the outcome in experiment [9], in experiment [10], in [11], in experiment [12] and in experiment [17] was inactive.

Turning to `C[C@]12CCC(=O)C=C1CC[C@@H]1[C@@H]2CC[C@@]2(C)[C@H]1CC[C@]2(C)O`, the caspase-3 activation in experiment [1] was 22.4%. The Potency result in [2] and in experiment [14] was “inactive” in each case. For the same compound, the result in [3], in [4], in [5], in experiment [6], in [7] and in [8] was inactive. Moreover, the call in experiment [9], in [10] and in [11] was inactive.

As to `O=C(O)CCCc1ccc(N(CCCl)CCCl)cc1`, the caspase-3 activation in experiment [1] is 96.5% (active). For the same compound, the Potency result in [2], in [14], in [15] and in experiment [16] was “inactive” in each case. Besides, the compound was classed as inactive in [4], in [5], in experiment [6], in experiment [8], in [9] and in experiment [10]. Further, the compound was called inactive in [11], in experiment [12], in [13] and in experiment [17]. In addition, the Potency in [18] was 8.91 µM (active).
